In the library only some 6% were active in any assay of this set; here they are far more common.
D1 antag: Antagonist of Human D 1 Dopamine Receptor: qHTS; HEK293 TREx D1 cells, calcium flux, dopamine EC80; stronger effect = lower value; activity change, negative = inhibition, % at 10 µM; 360,000 tested, 3.2% active; AID 504652, 2011; in the data active = activity change below about -30%; note: % is set by controls: 0 for no effect and ±100 for the full control effect
Target sequence (P21728 whole entry, looked up): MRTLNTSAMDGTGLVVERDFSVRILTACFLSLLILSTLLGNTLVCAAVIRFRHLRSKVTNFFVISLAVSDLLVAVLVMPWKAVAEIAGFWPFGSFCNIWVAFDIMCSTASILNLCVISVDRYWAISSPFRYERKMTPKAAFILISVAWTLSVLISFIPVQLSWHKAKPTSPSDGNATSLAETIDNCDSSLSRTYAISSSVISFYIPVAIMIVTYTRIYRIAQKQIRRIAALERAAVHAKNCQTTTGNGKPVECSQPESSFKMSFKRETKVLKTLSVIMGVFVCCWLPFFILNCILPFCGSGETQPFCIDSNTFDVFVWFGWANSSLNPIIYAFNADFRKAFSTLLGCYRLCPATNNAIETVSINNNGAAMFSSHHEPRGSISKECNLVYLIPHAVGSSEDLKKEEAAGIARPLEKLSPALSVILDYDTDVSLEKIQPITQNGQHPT
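Kinetic fluorescence of a calcium dye serves as the read-out. D1-expressing Hek293 Trex cells, induced overnight at 30 C, are exposed to compound for 180 s before an EC80 dopamine addition, then read 180 s further.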
D3 ag: qHTS of D3 Dopamine Receptor Agonist: qHTS | D(3) dopamine receptor (Homo sapiens), P35462 | D3R DiscoveRx beta-arrestin cells, luminescence, 90 min | max activation, % | 410,000 tested, 0.58% active | AID 652048, 2013; in the data active = max activation above about 30%; note: 0% is about no effect
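Agonist-mode cell screen: cells plated at 1500/well and incubated overnight at 37 °C, then exposed to library compounds for 90 min at 37 °C. Detection reagent was added for 30–60 min at room temperature, and luminescence was read.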
D1 agonist: Allosteric Agonists of the Human D1 Dopamine Receptor: qHTS; HEK293 T-REx D1 cells, calcium flux, agonist mode; activation, % at 2 µM; 360,000 tested, 1% active; AID 504660, 2011; in the data active = activation above about 30%; note: 0% is about no effect
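Agonism was scored from calcium flux recorded over 180 s (1 read/s) after pintool compound addition, following a 10-cycle baseline. Cells were inducible force-coupled HEK293 TREx D1, plated overnight at 30 C and loaded with no-wash calcium dye.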
D1 PAM: Potentiators of Human D1 Dopamine Receptor: qHTS. D(1A) dopamine receptor (Homo sapiens), P21728. HEK293 TREx D1 cells, calcium flux, dopamine EC20 potentiation. potentiation, % at 10 µM. 360,000 tested, 0.036% active. AID 504651, 2011; in the data active = potentiation above about 30%; note: 0% is about no effect
DRD3 antagonist: qHTS of D3 Dopamine Receptor Antagonist: qHTS. D(3) dopamine receptor (Homo sapiens), P35462. D3R cells, DiscoveRx beta-arrestin luminescence, antagonist mode; stronger effect = lower value. max response, negative = inhibition, %. 360,000 tested, 2.5% active; in the data active = max response below about -50%; inconclusive = no clear call, values can overlap the other calls; note: % is set by controls: 0 for no effect and ±100 for the full control effect
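Cells expressing the human receptor were seeded at 1500 cells/well, incubated overnight at 37 degrees C in 5% CO2, then exposed to library compounds with dopamine controls for 90 minutes at 37 degrees C before luminescent detection.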
Starred values were filed as active, the others as inactive; ? = inconclusive; nt = no result shown.

SMILES | D1 antag | D3 ag | D1 agonist | D1 PAM | DRD3 antagonist
CCOC(=O)c1[nH]c(C)c(CCC(=O)Nc2ccc(N(CC)CC)cc2C)c1C | -1 | -6 | 1 | -3 | nt
CCCC(C(=O)Nc1ccc(S(=O)(=O)N2CCOCC2)cc1)c1ccccc1 (configuration not stated) | -7 | 0 | 37* | -1 | -8
Clc1ccc2[nH]c3c(NCCCN4CCOCC4)ncnc3c2c1 | -14 | -2 | 1 | -6 | -25
O=C(CCNC(=O)Cn1ccc2ccccc2c1=O)NCCCN1CCN(c2ccccc2F)CC1 | -68* | 14 | 2 | -16 | -68*
COc1ccc(C(=O)Nc2ccc(OCc3cc(=O)n4ccccc4n3)cc2)cc1 | -10 | 3 | 0 | -3 | nt
COc1ccc(OC)c(C(O)c2coc3ccc(O)c(CN(C)C)c23)c1 (configuration not stated) | 0 | -4 | 5 | 2 | 4
Cc1cccnc1CCNC(=O)c1ccc(OC2CCN(Cc3ccccn3)CC2)cc1 | -2 | -5 | 7 | -3 | -13
O=C(Cn1ncc(Cl)c(Cl)c1=O)c1ccc2c(c1)OCCO2 | nt | -13 | nt | nt | -54*
COc1cccc(NC(=S)N2CCCN(Cc3ccc(F)cc3)C2)c1 | -41* | -14 | 12 | -12 | ?
COc1cccc(-c2csc(N3CCN(C(=S)Nc4ccccc4Cl)CC3)n2)c1 | -24 | 22 | 2 | -8 | 24
CCc1ccccc1NC(=O)C1CCN(c2nn3c(=O)cc(C)nc3s2)CC1 | 13 | 3 | 0 | -1 | nt
O=C(NCCc1ccccc1)c1ncn[nH]1 | 10 | 35* | 5 | 1 | -21
CCCCNc1c(-c2ccc(OC)c(SC(C)CC)c2)nc2ccc(C)cn12 (configuration not stated) | nt | 13 | nt | nt | -14
Cc1ccc(/C=N/NC(=O)c2nnn(-c3nonc3N)c2-c2cccs2)cc1 | 96 | -5 | 163* | 19 | -3
O=C(CNc1cccc(C(F)(F)F)c1)N/N=C/C1CCCCC1 | -1 | -1 | 2 | -5 | 9
CC(=O)Nc1ccc(NC(=O)C(NS(=O)(=O)c2ccc(Br)s2)c2ccccc2)cc1 (configuration not stated) | 0 | 1 | 0 | 5 | nt
CCOC(=O)N1CCN(CCC(=O)c2ccc(Cl)cc2)CC1 | -8 | -4 | 3 | 0 | 7
CCc1ccc(C2N=C(N)Nc3nc4ccccc4n32)cc1 (configuration not stated) | -14 | -11 | 4 | -3 | nt
CC(C(=O)O)c1cccc(Oc2ccccc2)c1 (configuration not stated) | nt | -29 | nt | nt | -62*
O=C(CC(c1ccccc1)c1ccccc1)Nc1ccc(Cl)cn1 | -6 | -10 | 8 | -3 | -11
Nc1sc2c(c1C(=O)c1ccccc1)CCCC2 | -66* | 4 | 1 | -1 | -7
OCCN1CCN(Cc2cc(Cl)c3cccnc3c2O)CC1 | 18 | -29 | 3 | 6 | ?
O=C(Nc1ccccc1)c1nnsc1S(=O)c1ccc(Cl)cc1 (configuration not stated) | -41* | -23 | 2 | -4 | -59*
C=C1C(=O)O[C@@H]2[C@H]1[C@@H](OC(=O)/C(C)=C/C)C/C(C)=C\C(=O)/C=C(\C)[C@@H]2O | 20 | -35 | 1 | 6 | -52*
O=C(NCCc1ccccc1)c1ccc(CS(=O)(=O)c2ccc(Br)cc2)o1 | 16 | 2 | 5 | 1 | 2
SMILES | D1 antag | D3 ag | D1 agonist | D1 PAM | DRD3 antagonist
COc1ccc(S(=O)(=O)Nc2cccc(-c3ccc(N4CCC(C)CC4)nn3)c2)c(OC)c1 | 13 | 3 | 3 | 5 | nt
O=C(O)c1cc(S(=O)(=O)Nc2cccc(S(=O)(=O)N3CCCC3)c2)ccc1Cl | 0 | 7 | 2 | 3 | 8
COc1cccc(OC)c1OCCOc1ccc(C(=O)c2ccccc2)cc1 | -35* | 7 | 22 | -6 | 7
NC(CO)c1csc(Nc2ccc(C(F)(F)F)cn2)n1 (configuration not stated) | nt | 8 | nt | nt | 0
COc1cccc(CNC(=O)CCCNS(=O)(=O)c2cccs2)c1 | -92* | 6 | 3 | -12 | 0
Cc1cc(C)c2nc(-c3ccncc3)cc(C(=O)N3CCN(Cc4ccccc4Cl)CC3)c2c1 | -16 | 43* | 6 | 8 | 54
COCCNC(=O)C1CCC(=O)N1S(=O)(=O)c1ccc(C)cc1 (configuration not stated) | -2 | -10 | 1 | -2 | -4
CCCN1CCN(CCCNC(=O)c2ccc3c(c2)sc2nc(-c4ccc(OC)cc4)cn23)CC1 | 2 | -10 | 2 | -1 | nt
OC1(c2ccc(OC(F)F)cc2)CSC(=Nc2cccnc2)N1C1CC1 (configuration not stated) | -30* | 4 | 10 | -12 | 16
CCCNC(=O)C1(C)CCCN(Cc2cccc(Oc3ccccc3)c2)C1 (configuration not stated) | nt | -1 | nt | nt | 55
O=C(NCc1ccccn1)c1c(O)c2cccc3c2n(c1=O)CC3 | 1 | -4 | 1 | 1 | -56*
CCOc1cc(C(=O)Nc2cccc3ncccc23)cc(OCC)c1OCC | 8 | 35* | 0 | -2 | -17
O=C(Nc1nc2c(s1)CCCC2)c1ccc(N2C(=O)CCC2=O)cc1 | -71* | -2 | 3 | -7 | -24
COc1cc(CNCCN2CCOCC2)ccc1OCC(=O)NC(C)(C)C | -1 | 11 | 32* | -21 | 2
CN(C)NC(=S)Nc1cccc(C(F)(F)F)c1 | -16 | -7 | 0 | -16 | 6
Cc1ccccc1N1CCN(Cc2ccc([N+](=O)[O-])o2)CC1 | -3 | -21 | -1 | -5 | -3
Cc1ccc(NC(=O)COC(=O)Cc2c[nH]c3ccccc23)cc1C | -75* | -1 | 1 | -4 | 11
CCc1nonc1NC(=O)c1oc2c(C)c(C)ccc2c1C | 3 | 7 | 3 | 1 | -52*
O=C(N/N=C/c1ccc([N+](=O)[O-])o1)c1ccc(NS(=O)(=O)c2cccs2)cc1 | -89* | -18 | 1 | -3 | -17
Cc1nn(C)c(C)c1NC(=O)COc1ccc(Cl)cc1 | -34* | 1 | 14 | 1 | -1
Cc1nc(-c2cccc(F)c2)sc1CCNC(=O)C(=O)Nc1ccc2c(c1)OCO2 | 0 | 6 | 8 | -2 | nt
COc1ccc2cc3cc(C(=O)NCCCN4CCC(C)CC4)oc3nc2c1 | -14 | -15 | 0 | 9 | -58*
O=C(NCCCN1CCOCC1)C(c1ccccc1)c1ccccc1 | -1 | 3 | 2 | -2 | 20
